The record followed here is PubChem BioAssay (NCATS).

The structures appear in SMILES notation. Results filed as inconclusive are left out. Entries that show only a call come without a potency. Calls of active or inactive are those of the source. Calls come from the whole dose curve; as a rule, active = well fitted curve in the direction sought with a large enough effect; inconclusive = small, poorly fitted or top-dose-only effect, or another doubt; inactive = no such curve, though single readings can be large; an effect the other way counts as inactive or inconclusive.

The subject of experiment [1] is Zika virus NS2B-NS3 protease. In words: Primary screen GU AMC qHTS for Zika virus inhibitors (AID 1347154). Note: nearly all actives have a fitted effect of over 70% in size. The gist of the method:
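Unlinked Zika NS2B hydrophilic domain–NS3 protease complex at 25 nM in 10 mM Tris-HCl pH 8.0, 0.01% Tween 20, with an AMC peptide substrate. Fluorescence change (340/450 nm) over 15 min at room temperature, normalized to controls, fitted to 4-parameter Hill.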

Experiment [2] can be described thus: Confirmatory screen GU Rhodamine qHTS for Zika virus inhibitors qHTS (AID 1347157). Note: nearly all actives have a fitted effect of over 70% in size. Conditions: purified enzyme assay, Rhodamine110 substrate fluorescence, 15 min. The gist of the method: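 Noncovalent NS2B hydrophilic domain/NS3 protease complex (25 nM final) in 10 mM Tris-HCl pH 8.0, 0.01% Tween 20, preincubated 15 min with compounds (up to 114 microM), then 1.5 microM Rhodamine110 substrate. Fluorescence change over 15 min fitted to 4-parameter Hill.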

Experiment [3] can be described thus: ZIKV-mCherry secondary qHTS for Zika virus inhibitors (AID 1347158). The settings on record: Vero cells, ZIKV-mCherry infection imaging, 48-72 h. The source says: Assay Submitters (PI): Avindra Nath, Ph.D., National Institute of Neurological Disorders and Stroke (NINDS), Bethesda, MD Radhakrishnan Padmanabhan, Ph.D., Georgetown University (GU), Washington D.C. Zika Virus causes congenital defects, including microcephaly and is associated with Guillain-Barre syndrome, eningoencephalitis and myelitis in infected adult. […] Using a target-based approach, we hope to establish a screening paradigm to uncover novel, cell-active NS2B-NS3 protease (Zika Virus) specific inhibitors from NCATS' collection of small molecules using qHTS. […] Four assay panel was created to identify potential Zika Virus inhibitors. […]
384 well ZIKV-mCherry Assay: We have developed a new orthogonal imaging assay in 384-well plate format, which uses recombinant virus ZIKV-mCherry in Vero cells. […] The TIFFs were quantitated using the canned Multi Target Analysis protocol (GE Investigator Workstation software v3.7.2). […] A recombinant Zika viral infection was monitored in the Cy5 channel (cells) using a 2 microm collar dilation from the nuclear bitmap. mCherry objects with an average nuclear RFU intensity above 450 (3 stdev above mean negative control wells) were considered "mcherry positive" and data was analyzed by percent infection rate.
For orientation: Quantitative high-throughput screening tests each substance at several concentrations.
Potency is the fitted concentration of half-maximal effect.

For `CC(C)(C)NCC(O)c1cc(Cl)c(N)c(C(F)(F)F)c1` (stereo not given), the Potency result in experiment [1] was “inactive”.

Take `Nc1ccc([As](=O)(O)O)cc1`: in experiment [1], the Potency entry is “inactive”.

For `c1ccc(CN2CCNCC2)cc1`, in experiment [1], the Potency result was “inactive”.

For `COc1cccc2c1C(=O)c1c(O)c3c(c(O)c1C2=O)C[C@@](O)(C(=O)CO)CC3OC1CC(N2CCOC(OC)C2)C(O)C(C)O1` (stereo not given in full), the Potency entry in experiment [1] was “inactive”.

Take `CCC(C)C(C)(COC(N)=O)COC(N)=O` (stereo not given): in experiment [1], the Potency entry was “inactive”.

`COc1c2c(cc3c1OCO3)CCN(C)C2`: the Potency result in experiment [1] was “inactive”.

For the molecule `O=C1c2ccccc2C(=O)C1C(=O)C(c1ccccc1)c1ccccc1`, in experiment [1], the Potency entry was “inactive”.

Take `c1ccc(N2CCNCC2)cc1`: the Potency result in experiment [1] was “inactive”.

On to `CC(Cc1ccccc1)N(C)Cc1ccco1` (stereo not given), for which the Potency entry in experiment [1] was “inactive”.

`CN1CC[C@]23c4c5ccc(O)c4O[C@H]2[C@@H](O)CC[C@H]3[C@H]1C5`: the Potency entry in experiment [1] is “inactive”.

With `COc1cc(OC)c(OC)cc1C=O`, in experiment [1], the Potency entry was “inactive”.

As to `C[C@H](N)C(=O)c1ccccc1`, in experiment [1], the Potency result is “inactive”.

On to `C#CC(O)(C=CCl)CC` (stereo not given), for which the Potency entry in experiment [1] is “inactive”.

For `O=C(O)c1ccc(=O)[nH]c1`, in experiment [1], the Potency entry is “inactive”.

For the molecule `CCCCC/C=C\C/C=C\C/C=C\C/C=C\CCCC(=O)NCC(=O)O`, in experiment [1], the Potency was 25.6 µM (active).

On to `CCCCCCC(=O)CCCCCC/C=C/C[C@@H](O)[C@H](O)[C@@](N)(CO)C(=O)O`, for which the Potency entry in experiment [1] is “inactive”.

As for `C[C@]12CCC(=O)C=C1CC[C@@H]1[C@H]3CC[C@](C)(O)[C@@]3(C)CC[C@@H]12`, the Potency entry in experiment [1] was “inactive”.

As for `CCN[C@@H](C)Cc1cccc(C(F)(F)F)c1`, the Potency entry in experiment [1] is “inactive”.

As for `CCN(CCO)CCn1c(Cc2ccccc2)nc2c1c(=O)n(C)c(=O)n2C`, in experiment [1], the Potency result was “inactive”.

Consider `Clc1ccc(C(c2ccc(Cl)cc2)C(Cl)(Cl)Cl)cc1`, for which the Potency result in experiment [1] was “inactive”.

Take `C[C@]12CC[C@H]3[C@@H](CCC4=CC(=O)CC[C@@H]43)[C@@H]1CC[C@@H]2OC(=O)CCC1CCCCC1`: the Potency result in experiment [1] was “inactive”.

On to `COc1cc(CC(C)N)cc(OC)c1OC` (stereo not given), for which the Potency entry in experiment [1] is “inactive”.

Regarding `CNC(C)(C)Cc1ccccc1`, in experiment [1], the Potency entry is “inactive”.

With `CCN[C@@H](C)Cc1ccccc1`, the Potency entry in experiment [1] was “inactive”.

Consider `CC1(C)C(C=C(Cl)Cl)C1C(=O)OC(C#N)c1cccc(Oc2ccccc2)c1` (stereo not given), for which the Potency entry in experiment [1] is “inactive”.

On to `CN(C)CCc1c[nH]c2cccc(OP(=O)(O)O)c12`, for which the Potency result in experiment [1] is “inactive”.

On to `C[C@]12Cc3cn[nH]c3C[C@@H]1CC[C@@H]1[C@@H]2CC[C@@]2(C)[C@H]1CC[C@]2(C)O`, for which, in experiment [1], the Potency entry was “inactive”.

In the case of `c1ccc2c(c1)sc1ccccc12`, the Potency result in experiment [1] is “inactive”.

Take `CC(C)NC(C)C`: the Potency result in experiment [1] is “inactive”.

With `COP(=S)(OC)Oc1cc(Cl)c(Cl)cc1Cl`, the Potency result in experiment [1] is “inactive”.

Consider `COP(=S)(OC)Oc1ccc(SC)c(C)c1`, for which the Potency result in experiment [1] is “inactive”.

Take `COC1CC(=C(c2cccs2)c2cccs2)C[N+](C)(C)C1` (stereo not given): the Potency result in experiment [1] was “inactive”.

Take `C[C@]12CCC(=O)C=C1CC[C@@H]1[C@@H]2CC[C@]2(C)C(=O)CC[C@@H]12`: in experiment [1], the Potency entry was “inactive”.

For `CCN[C@H](C)Cc1cccc(C(F)(F)F)c1`, the Potency entry in experiment [1] is “inactive”.

In the case of `NC(=O)c1cc([N+](=O)[O-])cc([N+](=O)[O-])c1`, the Potency result in experiment [1] is “inactive”.

Turning to `Clc1ccccc1N1CCNCC1`, in experiment [1], the Potency entry was “inactive”.

As to `CCC1(CC)C(=O)C=CNC1=O`, in experiment [1], the Potency result is “inactive”.

Regarding `CC(=O)OCC1=C(C(=O)O)N2C(=O)[C@@H](N)[C@H]2SC1`, the Potency in experiment [2] is 22.1 µM (active).

Regarding `O=C1OC(c2ccc(O)c(S(=O)(=O)O)c2)(c2ccc(O)c(S(=O)(=O)O)c2)c2c(Br)c(Br)c(Br)c(Br)c21`, in experiment [2], the Potency is 3.16 µM (active).

With `O=C(Nc1ccc(Br)cc1)c1cc(Br)cc(Br)c1O`, the Potency in experiment [3] is 8.91 µM (active).
